Our source for the growth inhibition values is PubChem BioAssay (NCI).

The panel holds about 79,000 compounds, 15% with a hit somewhere; the sample as a whole holds those more often. Unmarked numbers belong to inactive results. Activity calls are given as the source filed them. Cut-off read from the data, not from the text of the source: active = growth inhibition above about 70%; inactive = the rest.

The nature of test [1]: NCI Yeast Anticancer Drug Screen. Data for the rad50 strain (AID 155).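 Note: 0% = growth of vehicle-only cultures of the same strain.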 To be noted: S. cerevisiae rad50 strain growth inhibition, active compounds read high. Summed up: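 A DNA repair-deficient yeast mutant serves as the test organism; compound-induced growth inhibition is calculated against vehicle-treated cells.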
Test [2] in a line: NCI Yeast Anticancer Drug Screen. Data for the mec2-1 strain (AID 157). To be noted: S. cerevisiae mec2-1 strain, active compounds read high. The method in brief:
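Compounds were applied to mec2-1 yeast cells. Their growth was then compared with that of vehicle-treated cultures to give growth inhibition.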

The nature of test [3]: NCI Yeast Anticancer Drug Screen. Data for the sgs1 mgt1 strain (AID 161).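 Note: 0% = growth of cultures given vehicle only.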 To be noted: S. cerevisiae sgs1 mgt1 strain, active compounds read high. The method in brief:
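Growth of a repair-deficient yeast mutant was monitored after compound treatment and expressed as inhibition relative to vehicle-treated cultures.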

Test [4] in a line: NCI Yeast Anticancer Drug Screen. Data for the cln2 rad14 strain (AID 165).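 Note: 0% = growth equal to vehicle treated cultures.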 To be noted: S. cerevisiae cln2 rad14 strain, active compounds read high. Summed up:
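Strain: cln2 rad14 yeast, altered in cell cycle control and DNA damage repair. Read-out: growth inhibition vs vehicle.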

Test [5] in a line: NCI Yeast Anticancer Drug Screen. Data for the bub3 strain (AID 167). To be noted: S. cerevisiae bub3 mutant strain, active compounds read high. The method in brief:
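Inhibition values come from growth of compound-treated mutant yeast normalised to vehicle-treated controls.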

The nature of test [6]: NCI Yeast Anticancer Drug Screen. Data for the mlh1 rad18 strain (AID 175). To be noted: S. cerevisiae mlh1 rad18 strain growth inhibition, active compounds read high. Summed up: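 A repair-deficient yeast strain is exposed to test compound, and growth is scored relative to vehicle-treated controls.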
[7] abbreviates: at 5.0 µM (retest, dose inferred, filed as 0.5).
Setting [8] is: at 50.0 µM (retest, dose inferred, filed as 5.0).

Turning to `NC(=S)N/N=C1\NC(=O)/C(=C/c2ccc3c(c2)OCO3)S1`, the growth inhibition in test [1] (setting [7]) was 16%; in test [1] (setting [8]) it was 12%; in test [1] (at 50.0 µM), -45.6%; in test [2] (setting [7]) it was 15%; in test [2] (setting [8]), 20%; in test [2] (at 50.0 µM), -40.6%. Also, the growth inhibition was 13% in test [3] (setting [7]); 13% in test [3] (setting [8]); -13.3% in test [3] (at 50.0 µM); 16% in test [4] (setting [7]); 11% in test [4] (setting [8]); -13.9% in test [4] (at 50.0 µM). The growth inhibition in test [5] (setting [7]) is 9%; in test [5] (setting [8]), 31%; in test [5] (at 50.0 µM) it was 0.7%; in test [6] (setting [7]) it was 14%; in test [6] (setting [8]) it was 18%; in test [6] (at 50.0 µM) it was -14%.
Regarding `COc1ccc(/C=C2\Sc3scc(-c4ccc([N+](=O)[O-])cc4)[n+]3C2=O)cc1OC`, the growth inhibition was 3% in test [1] (setting [7]); 4% in test [1] (setting [8]); 39.3% in test [1] (at 50.0 µM); -6% in test [2] (setting [7]); 20% in test [2] (setting [8]); 55% in test [2] (at 50.0 µM). The growth inhibition was -3% in test [3] (setting [7]); 11% in test [3] (setting [8]); 66% in test [3] (at 50.0 µM); 0% in test [4] (setting [7]); -4% in test [4] (setting [8]); 28.6% in test [4] (at 50.0 µM). For the same compound, the growth inhibition is 9% in test [5] (setting [7]); 16% in test [5] (setting [8]); 83% (active) in test [5] (at 50.0 µM); 3% in test [6] (setting [7]); 12% in test [6] (setting [8]); 65.8% in test [6] (at 50.0 µM).
As to `O=C1C(Cl)=C(Cl)C(=O)C2=C1CC(Cl)C(Cl)C2` (stereo not given), the growth inhibition in test [1] (setting [7]) was 87% (active); in test [1] (setting [8]), 98% (active); in test [1] (at 50.0 µM), 99.3% (active); in test [2] (setting [7]), 90% (active); in test [2] (setting [8]), 99% (active); in test [2] (at 50.0 µM), 99.3% (active). The growth inhibition in test [3] (setting [7]) is 91% (active); in test [3] (setting [8]), 97% (active); in test [3] (at 50.0 µM), 99.5% (active); in test [4] (setting [7]), 37%; in test [4] (setting [8]), 99% (active); in test [4] (at 50.0 µM), 99% (active). The growth inhibition was 96% (active) in test [5] (setting [7]); 98% (active) in test [5] (setting [8]); 99.3% (active) in test [5] (at 50.0 µM); 95% (active) in test [6] (setting [7]); 99% (active) in test [6] (setting [8]); 99.2% (active) in test [6] (at 50.0 µM).
Take `CCOC(=O)c1ccc(O)c(C=O)c1`: the growth inhibition in test [1] (setting [7]) was -103%; in test [1] (setting [8]), 90% (active); in test [1] (at 50.0 µM) it was 99.2% (active); in test [2] (setting [7]), -29%; in test [2] (setting [8]) it was 98% (active); in test [2] (at 50.0 µM) it was 99.6% (active). Further, the growth inhibition is -35% in test [3] (setting [7]); 98% (active) in test [3] (setting [8]); 99.3% (active) in test [3] (at 50.0 µM); -28% in test [4] (setting [7]); 98% (active) in test [4] (setting [8]); 99% (active) in test [4] (at 50.0 µM). The growth inhibition in test [5] (setting [7]) was -49%; in test [5] (setting [8]), 98% (active); in test [5] (at 50.0 µM), 98.6% (active); in test [6] (setting [7]), -83%; in test [6] (setting [8]), 98% (active); in test [6] (at 50.0 µM), 99.5% (active).
As for `CC(C)Cn1cnc2c(SCc3cccc(F)c3)nc(N)nc21`, the growth inhibition in test [1] (setting [7]) was 0%; in test [1] (setting [8]), 27%; in test [1] (at 50.0 µM), -10.4%; in test [2] (setting [7]) it was -1%; in test [2] (setting [8]) it was 12%; in test [2] (at 50.0 µM) it was 8.05%. The growth inhibition was 2% in test [3] (setting [7]); 31% in test [3] (setting [8]); 67.8% in test [3] (at 50.0 µM); -5% in test [4] (setting [7]); 54% in test [4] (setting [8]); -10.2% in test [4] (at 50.0 µM). Moreover, the growth inhibition in test [5] (setting [7]) is 2%; in test [5] (setting [8]) it was 35%; in test [5] (at 50.0 µM) it was 73.3% (active); in test [6] (setting [7]) it was 0%; in test [6] (setting [8]) it was 45%; in test [6] (at 50.0 µM), 37%.
With `COc1cc(CNc2nc3ccccc3nc2-c2cccs2)cc(OC)c1OC`, the growth inhibition was 5% in test [1] (setting [7]); 12% in test [1] (setting [8]); 10% in test [1] (at 50.0 µM); -13% in test [2] (setting [7]); -22% in test [2] (setting [8]); 0.65% in test [2] (at 50.0 µM). Besides, the growth inhibition in test [3] (setting [7]) is -1%; in test [3] (setting [8]) it was 20%; in test [3] (at 50.0 µM) it was 19.6%; in test [4] (setting [7]), -12%; in test [4] (setting [8]), 9%; in test [4] (at 50.0 µM) it was 60%. Moreover, the growth inhibition in test [5] (setting [7]) was -12%; in test [5] (setting [8]) it was -8%; in test [5] (at 50.0 µM), 30%; in test [6] (setting [7]), -17%; in test [6] (setting [8]), 17%; in test [6] (at 50.0 µM), 55.3%.
As for `COC(=O)[C@@]12OC[C@]34[C@H]([C@@H](O)[C@@H]1O)[C@@]1(C)CC(=O)C(OC(=O)CC(=O)OC5=C(C)[C@@H]6C[C@H]7OC(=O)[C@H](OC(=O)/C=C(\C)C(C)C)[C@H]8[C@]9(C(=O)OC)OC[C@]78[C@H]([C@@H](O)[C@@H]9O)[C@@]6(C)CC5=O)=C(C)[C@@H]1C[C@H]3OC(=O)[C@H](OC(=O)/C=C(\C)C(C)C)[C@@H]24`, the growth inhibition in test [1] (setting [7]) is 45%; in test [1] (setting [8]), 98% (active); in test [1] (at 50.0 µM), 90.3% (active); in test [2] (setting [7]), 43%; in test [2] (setting [8]), 99% (active); in test [2] (at 50.0 µM), 92.3% (active). In addition, the growth inhibition in test [3] (setting [7]) is 42%; in test [3] (setting [8]) it was 98% (active); in test [3] (at 50.0 µM), 92.5% (active); in test [4] (setting [7]) it was 49%; in test [4] (setting [8]), 98% (active); in test [4] (at 50.0 µM) it was 89.6% (active). Moreover, the growth inhibition in test [5] (setting [7]) is 57%; in test [5] (setting [8]), 99% (active); in test [5] (at 50.0 µM) it was 92.2% (active); in test [6] (setting [7]), 58%; in test [6] (setting [8]), 97% (active); in test [6] (at 50.0 µM) it was 84.5% (active).
On to `c1ccc2nc(C[n+]3cccc4ccccc43)ccc2c1`, for which the growth inhibition was 86% (active) in test [1] (setting [7]); 99% (active) in test [1] (setting [8]); 97.5% (active) in test [1] (at 50.0 µM); 73% (active) in test [2] (setting [7]); 99% (active) in test [2] (setting [8]); 97.8% (active) in test [2] (at 50.0 µM). Moreover, the growth inhibition in test [3] (setting [7]) was 70% (active); in test [3] (setting [8]), 97% (active); in test [3] (at 50.0 µM), 58.4%; in test [4] (setting [7]), 72% (active); in test [4] (setting [8]) it was 99% (active); in test [4] (at 50.0 µM) it was 80% (active). Moreover, the growth inhibition in test [5] (setting [7]) was 64%; in test [5] (setting [8]), 98% (active); in test [5] (at 50.0 µM) it was 97.9% (active); in test [6] (setting [7]), 73% (active); in test [6] (setting [8]), 98% (active); in test [6] (at 50.0 µM), 97.1% (active).
As to `N#CCN1CCCCCc2ccccc21`, the growth inhibition in test [1] (setting [7]) was -4%; in test [1] (setting [8]), -3%; in test [1] (at 50.0 µM), -26.6%; in test [2] (setting [7]), 0%; in test [2] (setting [8]), -18%; in test [2] (at 50.0 µM), -12.7%. Further, the growth inhibition in test [3] (setting [7]) was -29%; in test [3] (setting [8]) it was -29%; in test [3] (at 50.0 µM), -3.15%; in test [4] (setting [7]) it was 9%; in test [4] (setting [8]) it was -1%; in test [4] (at 50.0 µM), 11.2%. In addition, the growth inhibition in test [5] (setting [7]) was -14%; in test [5] (setting [8]) it was -32%; in test [5] (at 50.0 µM), -3.2%; in test [6] (setting [7]), -18%; in test [6] (setting [8]), -18%; in test [6] (at 50.0 µM), -7.65%.
Take `COc1cc(C(c2cc3c(cc2O)OCO3)N2CCN(C(c3cc(OC)c(O)c(OC)c3)c3cc4c(cc3O)OCO4)CC2)cc(OC)c1O` (stereo not given): the growth inhibition in test [1] (setting [7]) is -3%; in test [1] (setting [8]), 7%; in test [1] (at 50.0 µM) it was 26.3%; in test [2] (setting [7]), 1%; in test [2] (setting [8]), 16%; in test [2] (at 50.0 µM), 41%. In addition, the growth inhibition in test [3] (setting [7]) was -2%; in test [3] (setting [8]), 15%; in test [3] (at 50.0 µM), 43.6%; in test [4] (setting [7]), 0%; in test [4] (setting [8]) it was -12%; in test [4] (at 50.0 µM), -36.5%. The growth inhibition in test [5] (setting [7]) is 1%; in test [5] (setting [8]), 10%; in test [5] (at 50.0 µM) it was 33.8%; in test [6] (setting [7]), 0%; in test [6] (setting [8]) it was 7%; in test [6] (at 50.0 µM), 51.2%.
